High-throughput results from PubChem.
Most compounds without a hit are left out; they make up all but 10% or so of the library.
p97 inhibitor: blocks human p97 ATPase activity; hit rate 0.42% among 220,000; recombinant p97 ATPase, Kinase-Glo ATP luminescence, 3 h; inhibition, % at 8 µM; P55072; in the data active means inhibition above about 15%;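 further: 0% = DMSO vehicle and 100% = wells lacking enzyme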
HCT116 bCat-KO: beta-catenin-lacking colon tumor cell growth suppression; HCT116 beta-catenin knockout viability, CellTiter-Glo, 60 h; active compounds read low; viability, % at 10 µM; hit rate 1.5% among 140,000; AID 818;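 active means viability at or under a set limit, the compound median less 4 SD, cut at about 6% in these data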;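 further: 0% = Hyamine 1622 control at 20 µM and 100% = untreated cell control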
HCT116 PTEN-null: suppresses growth of cells with PTEN deletion; viability, % at 10 µM; AID 827; hit rate 1.2% among 140,000; HCT116 PTEN-null viability, CellTiter-Glo, 60 h; active compounds read low;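 active means viability at or below a set limit, 4 SD under the median of all tested compounds, cut at about 3.7% in these data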;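 further: PTEN knockout HCT116 line with beta catenin targeted HCT116 as companion control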
ROMK primary: modulates human ROMK potassium channel activity; Tet-inducible ROMK, thallium flux fluorescence; actives lie on both sides; AID 1918; B-score at 10 µM; hit rate 2% among 130,000; P48048;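 active means signal ratio slope over the read window, or its plate-corrected B-score, at least 3 SD from the plate mean, either direction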;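 further: B-score of the F/F0 ratio slope over 7 to 12 s after thallium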
L major viab: Leishmania major promastigote growth inhibition; Leishmania major promastigotes, resazurin fluorescence viability; inhibition, % at 10 µM; hit rate 9% among 200,000; AID 1063; in the data active means inhibition above about 50%;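 further: promastigotes grown with compound for 44 hours at 28 °C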
INS promoter inh: TRM-6 insulin promoter activity inhibition; hit rate 0.9% among 130,000; inhibition, % at 2 µM; TRM-6 cells (human fetal islet line), insulin promoter-eGFP reporter, imaging; reporter expression induced with tamoxifen; AID 1273;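 active means inhibition above the mean plus 3 SD, with well images judged a real hit on visual review, cut at about 60% in these data, passing the limit was not always enough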
Starred values were filed as active, the others as inactive.

How did O=C(Nc1cccc(NC(=O)c2ncn[nH]2)c1)c1cccc(Cl)c1 do in these assays?
p97 inhibitor: 9.5; ROMK primary: 0.0587; L major viab: 100.0*; INS promoter inh: 23.1

How did CCOC(=O)c1nc2sc3c(c2c(=O)[nH]1)CCC(C)C3 (stereo unspecified) do in these assays?
p97 inhibitor: 1.2

How did COC(=O)N/N=C/c1cc(Br)ccc1O do in these assays?
p97 inhibitor: 2.1; ROMK primary: -2.39; L major viab: -3.3

Results for COC(=O)Nc1ccc(S(=O)(=O)N2CCCCC2C(=O)O)cc1 (stereo unspecified) ?
p97 inhibitor: 4.9; ROMK primary: -1.01; L major viab: 1.0; INS promoter inh: 26.3

How did Cc1ccc(-c2nnc(N)s2)cc1 do in these assays?
p97 inhibitor: -5.1; HCT116 bCat-KO: 93.3; HCT116 PTEN-null: 89.7; ROMK primary: 0.0344; L major viab: -9.0; INS promoter inh: 7.1

How did CN(C)S(=O)(=O)Nc1ccccc1F do in these assays?
p97 inhibitor: 5.3; ROMK primary: 1.36; L major viab: 1.7

How did COc1ccc(NC(=O)N2CCN(c3nc4ccccc4n3C(C)C)CC2)cc1 do in these assays?
p97 inhibitor: 5.2; ROMK primary: -1.66; L major viab: 5.5; INS promoter inh: 0.0

What do the screens show for `COc1cccc(CN2CCN(C(=O)CCc3nnc(C4CCCCC4)o3)CC2=O)c1`?
p97 inhibitor: -0.6

Results for CCN(CC)CC#CCC(OC)(c1ccccc1)c1ccccc1 ?
p97 inhibitor: -8.1; ROMK primary: -0.399; L major viab: 54.6*

What do the screens show for `COc1ccc(OC)c(S(=O)(=O)N2c3ccccc3CC2C)c1` (stereo unspecified)?
p97 inhibitor: 2.5; HCT116 bCat-KO: 92.4; HCT116 PTEN-null: 78.0; ROMK primary: -0.592; L major viab: 100.1*; INS promoter inh: 63.0

What do the screens show for `COc1ccc2sc(/C=C/c3ccccc3O)[n+](C)c2c1`?
p97 inhibitor: 5.8; L major viab: 92.4*; INS promoter inh: -50.0

How did CCn1c(SCC(=O)NNC(=O)c2ccco2)nnc1-c1ccco1 do in these assays?
p97 inhibitor: 9.8; L major viab: 2.2; INS promoter inh: -13.3

How did CCc1ccc(Cc2cnc(NC(=O)C3=NCCN3)s2)cc1 do in these assays?
p97 inhibitor: 3.0; ROMK primary: 0.252; L major viab: -6.3

Results for CC(C)(C)OC(=O)N1CCC[C@H]1C(=O)N/N=C/c1cccc2nccnc12 ?
p97 inhibitor: 4.1

What do the screens show for `O=C(NCCCN1CCCC1)c1ccc(CSCc2cccc(Cl)c2)o1`?
p97 inhibitor: 1.2; HCT116 bCat-KO: 77.8; HCT116 PTEN-null: 86.6; ROMK primary: -2.19; L major viab: 98.5*; INS promoter inh: 5.6

How did CCc1ccc2[nH]c3nc(C)cc(C)c3c(=O)c2c1 do in these assays?
p97 inhibitor: 2.6; HCT116 bCat-KO: 84.8; HCT116 PTEN-null: 84.6; ROMK primary: 0.912; L major viab: 26.0; INS promoter inh: 81.5*

What do the screens show for `CC1(C)[C@H]2CC=C(CN3CCC(N4CCC(C(=O)N5CCCC5)CC4)CC3)[C@@H]1C2`?
p97 inhibitor: 2.2; ROMK primary: -0.451; L major viab: 89.3*

How did Cc1[nH]c2ccccc2c1N=Nc1cccc(C(=O)O)c1 do in these assays?
p97 inhibitor: 10.9; HCT116 bCat-KO: 102.7; HCT116 PTEN-null: 97.8; L major viab: 3.4; INS promoter inh: 51.6

How did Cc1nn(Cc2ccc(Cl)cc2Cl)c(C)c1NC(=O)c1sc2ccccc2c1Cl do in these assays?
p97 inhibitor: 1.2; HCT116 bCat-KO: 92.3; HCT116 PTEN-null: 86.1; L major viab: -3.7

Results for COc1ccc2nc(C)cc(N3CCOCC3)c2c1 ?
p97 inhibitor: -2.3; HCT116 bCat-KO: 92.4; HCT116 PTEN-null: 99.0; L major viab: 0.9; INS promoter inh: 15.4

Results for Cc1ccc(NC(=O)[C@@H](NC(=O)c2cccc(S(=O)(=O)N3CCOCC3)c2)C(C)C)cc1C ?
p97 inhibitor: -0.4; HCT116 bCat-KO: 51.2; HCT116 PTEN-null: 30.5; L major viab: 76.1*; INS promoter inh: 14.3

Results for COc1ccc(/C=C/C(=O)NC(=S)NNC(=O)Cc2cccs2)cc1 ?
p97 inhibitor: 2.1; HCT116 bCat-KO: 49.6; HCT116 PTEN-null: 48.2; ROMK primary: -0.512; L major viab: 98.2*; INS promoter inh: 5.5

What do the screens show for `CCCCOc1ccc(C(=O)CCN2CCCCC2)cc1`?
p97 inhibitor: 4.6; HCT116 bCat-KO: 90.9; HCT116 PTEN-null: 82.7; L major viab: 92.4*; INS promoter inh: 33.3

What do the screens show for `C/C(=N\NC(=O)C(C)n1nc(C)c([N+](=O)[O-])c1C)c1ccccc1O` (stereo unspecified)?
p97 inhibitor: 5.3; HCT116 bCat-KO: 6.1*; HCT116 PTEN-null: 4.2; ROMK primary: -0.181; L major viab: 21.0; INS promoter inh: 56.2

How did O=C(Nc1ccccc1)C1=C[C@@H](C2CCCCC2)C[C@@H](OCc2ccc(CO)cc2)O1 do in these assays?
p97 inhibitor: -3.1; L major viab: 96.6*

How did O=C(C1CCN(Cc2cc(Cl)ccc2O)CC1)N1CCN(Cc2ccccc2)CC1 do in these assays?
p97 inhibitor: -3.5; HCT116 bCat-KO: 83.9; HCT116 PTEN-null: 84.2; ROMK primary: -1.17; L major viab: 99.8*

What do the screens show for `COCC(=O)NCCc1ccc(S(N)(=O)=O)cc1`?
p97 inhibitor: -9.6; HCT116 bCat-KO: 104.6; HCT116 PTEN-null: 91.9; L major viab: -1.4; INS promoter inh: -83.3

How did COc1ccccc1NC(=O)COc1ccc(CO)cc1Cl do in these assays?
p97 inhibitor: -3.4; HCT116 bCat-KO: 98.2; HCT116 PTEN-null: 98.1; L major viab: -1.5; INS promoter inh: -46.1

What do the screens show for `Cc1c(CN2CCCC(CO)(Cc3cccc(Cl)c3)C2)cnn1C` (stereo unspecified)?
p97 inhibitor: 5.5; ROMK primary: 0.937; L major viab: 61.5*

What do the screens show for `Cc1ccc(C(=O)OCC(=O)Nc2sc3c(c2C#N)CCC3)cc1`?
p97 inhibitor: 1.5; HCT116 bCat-KO: 104.7; HCT116 PTEN-null: 89.4; ROMK primary: -0.0627; L major viab: 51.5*; INS promoter inh: -55.2

What do the screens show for `COCCNCC(=O)Nc1nc(C)cs1`?
p97 inhibitor: -5.1; ROMK primary: -0.536; L major viab: 1.5

Results for Nc1cccc2c1C(=O)N(CC(=O)NC13CC4CC(CC(C4)C1)C3)C2=O ?
p97 inhibitor: 2.4; ROMK primary: 0.0597; L major viab: -7.8
